Bioassay records as filed in PubChem BioAssay.
CCT modulator – modulators of cytosolic chaperonin (CCT/TRiC) activity; purified chaperonin ATPase assay, HTRF ADP detection, 30 min; activity change, % (test concentration not listed), hits read low; actives 0.3% (n = 360,000); in the data active = activity change below about -30%
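TRiC (40 or 20 nM final, by batch activity) in 30 mM Tris pH 7.4, 100 mM KCl, 5 mM MgCl2, 1 mM DTT was treated with compound at 76 uM single dose, then 10 uM ATP, 30 min at 37 °C. ADP was read by HTRF Transcreener.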
VDR inh – vitamin D3 receptor (human) inhibition; P11473; VDR-SRC2-3 peptide fluorescence polarization, 2 h; Potency, µM, without a hit: max response, negative = inhibition, usual class: inhibitors; actives 0.93% (n = 400,000); also: potency is read from the fitted curve at half-maximal effect
Target sequence (P11473 whole entry, looked up): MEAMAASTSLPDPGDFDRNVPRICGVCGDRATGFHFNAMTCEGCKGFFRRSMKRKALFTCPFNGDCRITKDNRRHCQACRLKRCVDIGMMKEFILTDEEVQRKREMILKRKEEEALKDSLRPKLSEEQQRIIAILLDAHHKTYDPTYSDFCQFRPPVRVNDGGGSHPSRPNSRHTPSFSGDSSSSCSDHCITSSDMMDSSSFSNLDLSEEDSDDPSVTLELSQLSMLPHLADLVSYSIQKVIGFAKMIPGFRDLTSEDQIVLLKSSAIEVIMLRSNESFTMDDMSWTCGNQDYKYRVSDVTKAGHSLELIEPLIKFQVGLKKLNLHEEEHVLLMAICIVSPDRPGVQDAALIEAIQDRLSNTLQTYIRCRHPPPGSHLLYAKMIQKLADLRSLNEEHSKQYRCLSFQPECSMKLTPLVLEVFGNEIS
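VDR–SRC2-3 interaction, FP format. Cmpds 23 nl via pintool, brief spin, 2 h ambient incubation.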
PLK1 PBD block – inhibitors of human PLK1 polo-box domain binding; P53350; Plk1 PBD binding of FITC phosphopeptide, fluorescence polarization; Potency, µM, inactives show max response, negative = inhibition, most hits filed as inhibitors; AID 720504; actives 2.8% (n = 360,000); also: potency is read from the fitted curve at half-maximal effect; series mostly up to about 57 µM; nearly all actives have a fitted effect of over 65% in size
Sfp PPTase inh – blocks B. subtilis Sfp PPTase activity. Q9F4F7. Biochemical Sfp PPTase activity, qHTS. Potency, µM, for inactives: largest response in the series, negative = inhibition, most hits filed as inhibitors. actives 3.5% (n = 310,000). AID 1490;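 also: the enzyme is Sfp with the accession as filed and its product quenches rhodamine fluorescence; potency is read from the fitted curve at half-maximal effect; 0% = enzyme reaction without inhibitor and -100% = no enzyme wells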
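Fluorescence-quenching assay with 15 nM Sfp, 5 uM rhodamine-CoA and 12.5 uM BHQ-2-labelled ybbR peptide in pH 7.6 Hepes/MgCl2 buffer. Enzyme was pre-incubated with compound for 15 min at room temperature. Rate was taken from the 30-min fluorescence change (525/598 nm).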
G9a inh – G9a (human) methyltransferase inhibition | G9a H3K9 monomethylation, AlphaScreen, 2 h | Potency, µM (doses to about 102 µM), inactives show at the highest dose activity, negative = inhibition, actives largely listed as inhibitors | actives 8.8% (n = 350,000) | AID 504332; also: potency is read from the fitted curve at half-maximal effect; nearly all actives have a fitted effect of over 75% in size
Target sequence (Q96KQ7 913-1193 limits assumed): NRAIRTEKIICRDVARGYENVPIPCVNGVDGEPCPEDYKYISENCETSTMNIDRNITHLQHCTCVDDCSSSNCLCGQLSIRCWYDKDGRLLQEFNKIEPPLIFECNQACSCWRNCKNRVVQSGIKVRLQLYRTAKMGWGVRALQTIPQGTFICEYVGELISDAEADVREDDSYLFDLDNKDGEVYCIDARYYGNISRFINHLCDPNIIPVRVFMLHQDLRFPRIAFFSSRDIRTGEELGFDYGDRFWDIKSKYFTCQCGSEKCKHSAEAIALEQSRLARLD
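G9a (20 nM) preincubated 15 min RT with compounds, then 500 nM biotinylated H3K9 peptide and 20 uM SAM added; 2 h RT reaction. Monomethyl-H3K9 product detected by AlphaScreen with anti-H3K9me1 antibody, streptavidin donor and anti-rabbit IgG acceptor beads.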
MmCpn inh – blocks the Methanococcus maripaludis chaperonin Mm-Cpn; Potency, µM (top dose mostly 76.9 µM), for inactives: top-dose activity, negative = inhibition, hits mostly inhibitors; AID 504842; actives 0.031% (n = 330,000); purified Mm-Cpn ATPase, ADP Transcreener TR-FRET; also: potency is read from the fitted curve at half-maximal effect; nearly all actives have a fitted effect of over 80% in size
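Measured: ADP formation by purified Mm-CPN. Conditions: 25 nM protein, 10 uM ATP, Tris pH 7.4 with Mg2+, K+ and DTT, 37°C for 30 min. Detection: Transcreener HTRF after 30 min at room temperature.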
* hit, by the source's call; ? = inconclusive; . = no result given; [ ] = remark or other dose. Rows were chosen to be rich in hits. Some 10% of all compounds tested hit in one or more screens of this group. Unless noted, calls follow the shape of the dose curve; as a rule, active = well fitted curve in the direction sought with a large enough effect; inconclusive = small, poorly fitted or top-dose-only effect, or another doubt; inactive = no such curve, though single readings can be large; an effect the other way counts as inactive or inconclusive. Unless noted, % is scaled to controls: 0 for no effect and ±100 for the full control effect.

SMILES	CCT modulator	VDR inh	PLK1 PBD block	Sfp PPTase inh	G9a inh	MmCpn inh
O=C(COc1ccc([N+](=O)[O-])cc1)NNC(=S)NC(=O)c1ccc(Br)cc1	-4	?	13µM*	45µM*	2.8µM*	-1%
Cc1ccc(Sc2c([N+](=O)[O-])ncn2C)cc1	-3	6%	-12%	12%	50%	-6%
COc1ccc(S(=O)(=O)N2CCN(c3ccc(Cl)c(Cl)c3)CC2)c2ccccc12	.	7%	.	.	0%[59 µM]	.
O=C(CS(=O)(=O)Cc1ccccc1)N1CCN(Cc2ccc3c(c2)OCO3)CC1	2	?	27µM*	5%	-2%[12.7 µM]	1%
Cc1cccc(OCC(=O)Nc2ccc3oc(=O)ccc3c2)c1C	1	21%	1%	5%	50µM*	2%
Cc1cc(C)n(-c2nc3cc(Cl)c(Cl)cc3nc2Nc2ccc(F)cc2C)n1	.	-21%	.	.	1%[59 µM]	.
C=CCn1c(-c2ccc(F)cc2)n[nH]c1=S	-1	-3%	-13%	-20%	20µM*	-1%
Cn1c(=O)c2c(-c3ccccc3Cl)n(-c3cc(Cl)ccc3O)cc2n(C)c1=O	.	8%	.	.	-45%[59 µM]	.
COc1ccc(OC)c(NS(=O)(=O)Cc2ccccc2)c1	.	.	.	?	35µM*	1%
Cc1ccc(C)c(S(=O)(=O)/N=C2\C=C(NS(=O)(=O)c3ccccc3)C(=O)c3ccccc32)c1	-1	-15%	27µM*	-7%	14µM*	-6%
CN(C)c1ccc(/C=C/c2c([N+](=O)[O-])c(=O)n(C)c(=O)n2C)cc1	-1	-4%	-6%	8%	-1%	-1%
O=c1[nH]c2ccc(NS(=O)(=O)c3ccc(Cl)cc3)cc2[nH]1	-5	-16%	-3%	5%	56µM*	-1%
CCOc1ccc(NC(=O)C(NS(=O)(=O)c2ccc3c(c2)CCN3C(C)=O)C(C)C)cc1 (configuration not stated)	.	9%	.	.	3%[59 µM]	.
Nc1ccccc1SCc1ccccc1	-1	5%	?	-9%	13%[59 µM]	-7%
Cc1ccc(-c2nnc3ccccc3c2C(=O)Nc2cccc(Cl)c2)cc1	.	1%	.	.	5%[59 µM]	.
COc1ccc(N=C2C(=Nc3ccc(OC)cc3)N(c3ccccc3)C(=S)N2C(=O)c2ccc(Cl)cc2)cc1	-1	-13%	-9%	50µM*	7.1µM*	-1%
O=C(c1ccc(F)cc1)N1CCC(c2nc(-c3ccc(S(=O)(=O)N4CCCC4)cc3)no2)CC1	.	8%	.	.	0%[59 µM]	.
CCOc1ccc(CNC(=O)c2ccccc2NC(=O)C2=CSCCO2)cc1	-2	?	24µM*	-20%	-11%	0%
O=C(COC(=O)c1ccc(Cl)nc1)Nc1ccc(S(=O)(=O)N2CCCC2)cc1	0	25%	-1%	-5%	45µM*	2%
CC(C)(O)C(=O)NNC(=S)Nc1ccc(F)c(Cl)c1	1	-15%	-28%	1%	45µM*	0%
Cc1ccc(NC2=C(N3CCCCC3)C(=O)c3ccccc3C2=O)cc1	-2	-53%	-11%	-13%	5.6µM*	0%
CC1CCCN(Cc2c(O)ccc3c(=O)c(-c4ccc(Cl)cc4)c(C(F)(F)F)oc23)C1 (configuration not stated)	.	0%	.	.	0%[59 µM]	.
O=C(CSc1ccccc1C(=O)NCc1ccccc1)NC12CC3CC(CC(C3)C1)C2	2	5%	-7%	9%	10µM*	1%
CCOC(=O)C1=C(c2ccccc2)OC(N)=C(C#N)C1c1ccc(Br)s1 (configuration not stated)	-12	3%	-3%	3%	?	-13%
CN(CCO)C1=NS(=O)(=O)c2cc([N+](=O)[O-])ccc21	0	2%	-3%	-1%	79µM*	0%
SMILES	CCT modulator	VDR inh	PLK1 PBD block	Sfp PPTase inh	G9a inh	MmCpn inh
Cc1cc(C)cc(N2CCn3c2nc2c3c(=O)n(Cc3c(F)cccc3Cl)c(=O)n2C)c1	.	13%	.	.	-2%[59 µM]	.
Cc1c(C(=O)NCc2ccccc2Cl)sc2nc3n(c(=O)c12)CCCC3	.	15%	.	.	?	.
CCOC(=O)N1CCN(Cc2nc3ccc([N+](=O)[O-])cc3c(=O)n2-c2ccc(OC)cc2OC)CC1	0	0%	-6%	-8%	?	1%
COc1cc(/C=N/NC(=O)c2ccncc2)c([N+](=O)[O-])cc1OC	-2	-14%	0%	7%	25%[2.33 µM]	0%
O=C(OCC(=O)N1CCN(C(=O)c2ccco2)CC1)c1cc(-c2ccco2)nc2ccccc12	2	-27%	?	-103%	.	1%
O=C(C1CCN(CCCc2ccccc2)CC1)N(CCc1ccccc1)Cc1ccccc1	-1	0%	1%	?	14µM*	0%
Cc1ccn2c(Nc3ccc4c(c3)OCCO4)c(-c3ccc(C)o3)nc2c1	.	-9%	.	.	25µM*	.
COc1cccc(CN2CCNC(=O)C2CC(=O)NCCn2nc(C)cc2C)c1OC (configuration not stated)	-2	11%	-6%	-15%	?	0%
CCC1Sc2ccc(S(=O)(=O)CCC(=O)Nc3ccc(NC(C)=O)cc3)cc2NC1=O (configuration not stated)	-3	5%	-19%	11%	4%[59 µM]	1%
O=c1c([N+](=O)[O-])c(O)c2cccc3c2n1CCC3	2	-7%	-13%	-21%	79µM*	-3%
COc1ccccc1C(CNc1ncccc1[N+](=O)[O-])N(C)C (configuration not stated)	1	3%	1%	6%	?	0%
Cc1ccc(S(=O)(=O)N/N=C\c2ccc([N+](=O)[O-])o2)cc1	-4	-2%	-18%	-13%	3.5µM*	?
COc1cccc(Nc2ncccc2C(=O)NCc2ccccc2)c1	-2	1%	-30%	-2%	8.9µM*	-9%
Cn1c(SCc2cccc3ccccc23)nnc1-c1ccco1	0	5%	-8%	1%	16µM*	-2%
CN(C)c1nc(=NCc2ccco2)ss1	-1	28µM*	2.7µM*	0.5µM*	.	0%
CC1C(=O)N2CCCc3cc(S(=O)(=O)Nc4ccccc4F)cc1c32 (configuration not stated)	-2	-6%	-1%	.	-27%	0%
CCCCCCCCCCCCCCCCCC(=O)NCCc1ccc(O)c(O)c1	.	.	.	26%	.	.
O=C(O)CSc1nnc(Cc2ccccc2)n1Cc1ccccc1	1	-1%	-3%	3%	-29%[2.33 µM]	-1%
C/C(=N/NC(=O)c1ccccn1)c1ccncc1	-3	-17%	-9%	56µM*	2.8µM*	0%
CN1CCC(N(C)CC(O)c2ccccc2)CC1 (configuration not stated)	-5	-13%	-7%	-3%	8.9µM*	-1%
O=C(NCCCO)C(=O)NCC(c1ccc2c(c1)OCO2)N1CCOCC1 (configuration not stated)	.	-2%	.	.	-2%[59 µM]	.
COc1ccc(OC)c(NC(=O)Cn2c(C)nc3ccccc3c2=O)c1	-2	-7%	-13%	11%	39%	-1%
